Source: the supplement of paper PMC12339681
Counter-ions that a name gives are not always drawn.

What follows are molecules tested on PBMC-derived induced microglia-like cells (piMGLC) (assay: synaptosome phagocytic index relative to DMSO control (fraction of DMSO); higher = more phagocytosis). Details: concentration: 10 uM (2 uM for compounds listed in Table S2); pretreatment time: 24 h; assay time: 3 h.

Going from CC/C(=C(/CC)c1ccc(O)cc1)c1ccc(O)cc1 [Diethylstilbestrol] to CN(C)CCC=C1c2ccccc2C=Cc2ccccc21 [Cyclobenzaprine_(hydrochloride)], the synaptosome phagocytic index falls from 0.638 to 0.59.

First: CCCCN1CCCCC1C(=O)Nc1c(C)cccc1C (centres undefined) [Bupivacaine_(hydrochloride)]
Second: CCCCOc1ccc(C(=O)CCN2CCCCC2)cc1 [Dyclonine_(hydrochloride)]
The synaptosome phagocytic index of the first is higher: 0.836 for the first, 0.68 for the second.

First: CCCN[C@H]1CCc2nc(N)sc2C1 [Pramipexole_(dihydrochloride_hydrate)]
Second: CCC(=O)NCC[C@@H]1CCc2ccc3c(c21)CCO3 [Ramelteon]
The synaptosome phagocytic index of the first is lower: 0.763 for the first, 0.767 for the second.

Compared with N[C@@H](CC(=O)O)C(=O)O [L-Aspartic_acid], N[C@H](C(=O)O)[C@H](O)c1ccc(O)c(O)c1 [Droxidopa] is lower in synaptosome phagocytic index: 0.871 for the first, 0.507 for the second.

Compared with CC[C@@]1(O)C(=O)OCc2c1cc1n(c2=O)Cc2cc3c(CN(C)C)c(O)ccc3nc2-1 [Topotecan_(Hydrochloride)], Fc1c(Br)cccc1Nc1ncnc2cc3c(cc12)OCCO3 is lower in synaptosome phagocytic index: 0.354 for the first, 0.118 for the second.

Compared with N#Cc1cccc(-c2c[nH]c3ncnc(N4CCOCC4)c23)c1, CN1CCC(=C2c3ccccc3C=Cc3ccccc32)CC1 [Cyproheptadine_(hydrochloride)] is higher in synaptosome phagocytic index: 0.623 for the first, 0.741 for the second.

First: CN(C)CCCN1c2ccccc2CCc2ccccc21 [Imipramine_(hydrochloride)]
Second: OCCOCCN1CCN(C2=Nc3ccccc3Sc3ccccc32)CC1 [Quetiapine]
The synaptosome phagocytic index of the first is lower: 0.863 for the first, 0.906 for the second.

Compared with O=C1CCC(N2C(=O)c3ccccc3C2=O)C(=O)N1 (centres undefined) [Thalidomide], O=C1NC(=O)C(c2ccccc2)(c2ccccc2)N1 [Phenytoin] is higher in synaptosome phagocytic index: 0.811 for the first, 1.12 for the second.

Going from CO[C@H]1C(=O)[C@]2(C)[C@@H](OC)C[C@H]3OC[C@@]3(OC(C)=O)[C@H]2[C@H](OC(=O)c2ccccc2)[C@]2(O)C[C@H](OC(=O)[C@H](O)[C@@H](NC(=O)OC(C)(C)C)c3ccccc3)C(C)=C1C2(C)C [Cabazitaxel] to COCc1ccc(-c2ccc(N(C[C@@H](N)[C@@H](C)OC)C(=O)[C@@H]3C[C@H]3c3ccccn3)cc2)cc1, the synaptosome phagocytic index falls from 0.833 to 0.794.

Going from COc1ccccc1OCC(O)COC(N)=O (centres undefined) [Methocarbamol] to CC[C@H](CO)Nc1nc(NCc2ccccc2)c2ncn(C(C)C)c2n1 [Seliciclib], the synaptosome phagocytic index falls from 0.902 to 0.569.

First: CNS(=O)(=O)CCc1ccc2[nH]cc(C3CCN(C)CC3)c2c1 [Naratriptan_(hydrochloride)]
Second: Nc1nc(NC2CC2)c2ncn([C@H]3C=C[C@@H](CO)C3)c2n1 [Abacavir]
The synaptosome phagocytic index of the first is higher: 1.3 for the first, 1.15 for the second.

First: Nc1ccn([C@@H]2O[C@H](CO)[C@@H](O)[C@@H]2O)c(=O)n1 [Cytarabine]
Second: CC(=O)[C@H]1CC[C@H]2[C@@H]3CCC4=CC(=O)CC[C@]4(C)[C@H]3CC[C@]12C [Progesterone]
The synaptosome phagocytic index of the first is lower: 0.44 for the first, 0.761 for the second.
